Experimental data: PubChem BioAssay (NCI)
The panel holds about 83,000 compounds, 20% with a hit somewhere; the sample as a whole holds those more often.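 Interpretation: 100, growth as untreated; towards 0, rising growth inhibition; 0, no net growth; 0 to -100, cell death. Compounds scoring below 10 were considered active.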 The source made the active and inactive calls.

Test system: T-47D breast
Assay: NCI-60 one-dose screen, 48 h (100 = growth as untreated, 0 = no growth, -100 = all killed)
Details: 10 µM unless noted

| SMILES | growth |
| --- | --- |
| O=C(OCC1CCCO1)c1ccc([N+](=O)[O-])cc1 (stereo not drawn) | 84.8% (inactive) |
| Cc1ccc(NC(=O)c2ccccc2Cl)cc1 | 112% (inactive) |
| C/C(O)=C(/C=N\C(=S)Nc1ccc(S(=O)(=O)Nc2nccs2)cc1)C(=O)Nc1ccccc1C | 90.2% (inactive) |
| NC(=S)N/N=C/c1ccc(Cl)cc1 | 86.8% (inactive) |
| Oc1ccc(CCC2CCNc3ccccc32)cc1 (stereo not drawn) | 63.9% (inactive) |
| O=C(NC1CCCCC1)c1ccc(Cl)cc1 | 85.1% (inactive) |
| CCOC(=O)CO | 97.7% (inactive) |
| CC(c1ccccc1)N(C)C (stereo not drawn) | 112% (inactive) |
| CC(CCC#N)(CCC#N)C(=O)c1ccccc1 | 93.8% (inactive) |
| Cc1ccc2nc(-c3ccc(N=Cc4ccccc4O)cc3)sc2c1 | 69% (inactive) |
| Nc1cc2ccccc2c(O)c1O | -0.96% (active) |
| CCOc1ccccc1NC(=O)CCl | 75.3% (inactive) |
| CCC12OC(COc3ccccc3)CN1CCN2c1ccccc1 (stereo not drawn) | 90.4% [100 µM] (inactive) |
| Cc1ccc(S(=O)(=O)CCCl)cc1 | 106% (inactive) |
| CC(C)c1ccccc1NC(=O)N1CCC(C(C)C)CC1 | 111% (inactive) |
| COc1ccc(C2CC(c3ccccc3)=Nc3ccccc3S2)cc1 (stereo not drawn) | 84.1% (inactive) |
| NC(CO)(CO)c1ccccc1 | 99.7% (inactive) |
| C=CC(=O)OC1CCC(C(C)(C)CC)CC1 (stereo not drawn) | 112% (inactive) |
| Cc1[nH]n(-c2ccccc2)c(=O)c1C=NC(=S)C(N)=S | 102% (inactive) |

| SMILES | growth |
| --- | --- |
| COc1cccc2c1Cc1ccccc1-2 | 101% (inactive) |
| NC(=O)N1CCOCC1 | 97.4% (inactive) |
| CCC(=O)Oc1ccc2ccccc2c1 | 74.9% (inactive) |
| C=CCN1CCCC1=O | 100% (inactive) |
| O=C(O)c1cccc(-n2ncc(Cl)c(Cl)c2=O)c1 | 102% (inactive) |
| Cc1ccc(OC(=O)c2ccccc2)cc1 | 108% (inactive) |
| O=Cc1c(O)c2ccccc2[nH]c1=O | 106% (inactive) |
| CC(=O)c1ccc(C)cc1 | 120% (inactive) |
| N#Cc1ccc2nc[nH]c2c1 | 107% (inactive) |
| CC(=O)[C@@]1(O)CC[C@H]2[C@@H]3CC[C@@H]4CC(=O)CC[C@]4(C)[C@H]3[C@@H](O)C[C@@]21C | 88.2% (inactive) |
| COC(=O)Cc1cc(COC(C)=O)ccc1C | 110% (inactive) |
| c1ccc(-c2ccc3ccccc3c2)cc1 | 81.4% (inactive) |
| C=CCC(OC(C)=O)c1ccc(C(C)C)cc1 (stereo not drawn) | 115% (inactive) |
| C=C(OC(C)=O)c1ccccc1 | 89.5% (inactive) |
| Nc1cccc2cccc(O)c12 | 102% (inactive) |
| CC(=O)c1cccs1 | 90% (inactive) |
| CSCCC(NC(=O)C(Cl)Cl)C(=O)O (stereo not drawn) | 82.9% (inactive) |
| O=C(O)CSCC(=O)Nc1cc(C(F)(F)F)ccc1Cl | 102% (inactive) |
| CCCCNC(=O)c1ccc(OCC)cc1 | 96.1% (inactive) |
